The structures appear in SMILES notation. Activity calls are given as the source filed them.

Assay [1] concerns Human papillomavirus type 1a protein E7 (residues 44-93). The experiment in a line: HPV1a E7 fragment binders on microarrays, primary screen, biochemical, small-molecule microarray, residues 44-93, 635 nm fluorescence (AID 1108).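 Also: E7 fragment applied at 1 µg/mL in TBST for 1 h at 4 C; score combines spot fluorescence with its signal to noise ratio.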 To be noted: small-molecule microarray binding, fluorescence 635 nm; higher = more signal.
The nature of assay [2]: modulators of HCV replicon luciferase signal, primary screen, HCV replication inhibitor project, Huh7 cells, luciferase reporter (AID 1109).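 Also: huh7 hepatoma cells harbouring a luciferase neomycin HCV replicon reporter; luciferase luminescence as measure of HCV replicon replication; test concentration not given here.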 Particulars: 48 h, higher = more signal. On the technique in general: A replicon is a self-replicating genome or part of one, used to study replication in cells.
Assay [3] deals with Left-right determination factor 2 (Homo sapiens) (UniProt O00292). The experiment in a line: LEFTY2 binders on small-molecule microarrays, primary screen, biochemical, small-molecule microarray, 635 nm fluorescence scan (AID 1110). To be noted: LEFTY2 binding, higher = more signal.
Left-right determination factor 2 (Homo sapiens), sequence (O00292 whole entry, looked up): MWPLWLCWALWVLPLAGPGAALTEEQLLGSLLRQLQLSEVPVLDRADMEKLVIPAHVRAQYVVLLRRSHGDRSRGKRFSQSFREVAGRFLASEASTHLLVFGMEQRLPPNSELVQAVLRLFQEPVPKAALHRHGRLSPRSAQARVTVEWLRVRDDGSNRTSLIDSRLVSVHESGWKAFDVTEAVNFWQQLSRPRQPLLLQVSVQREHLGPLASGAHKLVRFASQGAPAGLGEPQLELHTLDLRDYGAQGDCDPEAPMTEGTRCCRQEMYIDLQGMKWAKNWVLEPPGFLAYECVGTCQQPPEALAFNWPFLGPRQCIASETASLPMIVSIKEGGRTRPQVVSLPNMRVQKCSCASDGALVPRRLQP
The target of assay [4] is Calmodulin-1 (Homo sapiens) (UniProt P0DP23). Briefly: CALM1 binders on microarrays, EGTA buffer, profiling panel, biochemical, small-molecule microarray, Cy5-labelled CALM1 (AID 1111).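 Also: labelled calmodulin applied in Tris saline Tween buffer holding calcium plus EGTA and DTT.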 To be noted: Cy5-CALM1 binding fluorescence, higher = more signal.
For assay [5] the target is unchanged. The experiment in a line: calcium-bound CALM1 binders on microarrays, profiling panel, artefact control for SMM control-protein annotation, biochemical, small-molecule microarray, Cy5-labelled CALM1, plus calcium (AID 1112).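 Also: score merges spot fluorescence with signal to noise from triplicate slides.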 Particulars: Cy5-CALM1 binding fluorescence, higher = more signal.
Assay [6] is described as follows: small-molecule microarray binders of probe aWnt5a, primary screen, biochemical, biotinylated probe, 635/667 nm fluorescence (AID 1113).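 Also: score merges 667 nm fluorescence intensity with signal-to-noise per printed feature.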 To be noted: higher = more signal.
The nature of assay [7]: small-molecule microarray binders of probe aShh, primary screen, biochemical, biotinylated probe, 635/667 nm fluorescence (AID 1114).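 Also: probe is biotin-labelled aShh protein from a stem cell growth factor screen; measures binding of labelled protein to compounds printed on the slide; score merges feature fluorescence at 667 nm with signal-to-noise.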 To be noted: higher = more signal.
A short description of assay [8]: small-molecule microarray binders of probe aNog, primary screen, biochemical, biotinylated probe, 635/667 nm fluorescence (AID 1115).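 Also: probe is biotinylated aNog protein used at 0.15 µg/mL for 1 h at 4 C; z-score combines 667 nm fluorescence of each spot with its signal to noise.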 Particulars: higher = more signal.
Assay [9] concerns the target Torsin-1A-interacting protein 1 (Homo sapiens) (UniProt Q5JTV8). Briefly: LAP1 binders from COS7 cell lysate, primary screen, small-molecule microarray, 635/667 nm fluorescence (AID 1116). To be noted: COS7-hLAP1 lysate binding, 635 nm fluorescence, higher = more signal.
For assay [10], the target named is Alpha-bungarotoxin (Bungarus multicinctus) (UniProt P60615). Briefly: alpha-bungarotoxin binders on microarray, profiling panel, artefact control for SMM control protein annotation, biochemical, small-molecule microarray, Alexa647 label, 635/667 nm fluorescence (AID 1117). To be noted: alpha-BTX-A647 binding fluorescence, higher = more signal.
Alpha-bungarotoxin (Bungarus multicinctus), sequence (P60615 whole entry, looked up): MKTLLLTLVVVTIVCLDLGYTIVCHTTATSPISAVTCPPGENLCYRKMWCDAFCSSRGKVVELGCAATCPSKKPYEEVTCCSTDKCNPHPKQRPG
The target in another assay is Albumin (Bos taurus) (UniProt P02769). Briefly: bovine serum albumin binders on microarray, profiling panel, artefact control for SMM control protein annotation, biochemical, small-molecule microarray, Alexa647 label, 635/667 nm fluorescence (AID 1118).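 Also: score merges 667 nm emission intensity and signal-to-noise per printed compound spot.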 To be noted: BSA-A647 binding, fluorescence 635 nm, higher = more signal.
Albumin (Bos taurus), sequence (P02769 whole entry, looked up): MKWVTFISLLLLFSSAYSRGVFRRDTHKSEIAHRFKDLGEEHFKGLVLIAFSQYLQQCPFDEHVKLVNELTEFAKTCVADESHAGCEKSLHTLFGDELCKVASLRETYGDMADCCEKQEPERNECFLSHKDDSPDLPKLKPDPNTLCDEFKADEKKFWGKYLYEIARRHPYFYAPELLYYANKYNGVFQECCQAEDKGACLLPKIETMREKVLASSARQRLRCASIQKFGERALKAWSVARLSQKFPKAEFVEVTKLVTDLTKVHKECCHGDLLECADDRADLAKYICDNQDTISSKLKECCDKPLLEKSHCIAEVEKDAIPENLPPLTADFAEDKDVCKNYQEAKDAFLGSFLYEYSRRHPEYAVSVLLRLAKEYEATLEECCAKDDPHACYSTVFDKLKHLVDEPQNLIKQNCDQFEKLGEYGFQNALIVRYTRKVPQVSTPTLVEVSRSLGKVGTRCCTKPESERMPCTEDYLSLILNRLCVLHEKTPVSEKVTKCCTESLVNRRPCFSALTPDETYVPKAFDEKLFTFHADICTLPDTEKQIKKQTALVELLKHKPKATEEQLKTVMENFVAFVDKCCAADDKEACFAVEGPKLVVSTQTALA
A short description of assay [11]: small-molecule microarray binders of probe aXIP, primary screen, biochemical, NeuroSMM set, 635/667 nm fluorescence (AID 1119).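 Also: probe is the protein aXip251-270 applied at 1 µg/mL to compound-printed slides; binding of probe to printed compounds measured as 667 nm fluorescence plus signal to noise.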 To be noted: higher = more signal, called active from +8 up or from −8 down.
The nature of assay [12]: small-molecule binders of probe aNOTCH3, primary screen, biochemical, small-molecule microarray, 635/667 nm fluorescence (AID 1120).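 Also: probe is a biotin-tagged antibody raised against NOTCH3 rather than NOTCH3 protein; score merges spot fluorescence near 667 nm with spot signal to noise.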 To be noted: higher = more signal.
Assay [13] in a line: small-molecule binders of probe aNOTCH2, primary screen, biochemical, small-molecule microarray, 635/667 nm fluorescence (AID 1121).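 Also: score merges feature fluorescence read at 667 nm with its signal to noise.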 Particulars: higher = more signal.
Assay [14] concerns the target Carbonic anhydrase 2 (Homo sapiens) (UniProt P00918). The experiment in a line: CAII small-molecule binders, profiling panel, biochemical, small-molecule microarray, Alexa647-labelled CAII (AID 1122). To be noted: CAII-A647 binding fluorescence, higher = more signal.
A short description of assay [15]: COS7 lysate on small-molecule microarray, probe aHis, 635 nm (AID 1123).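 Also: z-score combines 667nm fluorescence intensity with signal-to-noise per printed compound spot.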 To be noted: COS7 cell lysate, fluorescence, higher = more signal.
A short description of assay [16]: compound binding in COS7 lysate, probe aLAP1, primary screen, cell lysate, small-molecule microarray (AID 1124).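 Also: lysate comes from COS7 cells expressing LAP1 and is applied at 0.3 µg/mL; score merges spot fluorescence near 667 nm with signal-to-noise over triplicate slides.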 Particulars: probe aLAP1, fluorescence, higher = more signal.
The subject of a further assay is Sam68 (KHDRBS1). The experiment in a line: Sam68 small-molecule binders, primary screen, biochemical, small-molecule microarray, 635 nm fluorescence (AID 1125).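 Also: score merges 667 nm channel intensity with signal to noise over triplicate slides.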 Particulars: small-molecule microarray binding, higher = more signal.
The subject of assay [17] is Chordin-like protein 2 (CHRDL2). The experiment in a line: CHRDL2 small-molecule binders, primary screen, biochemical, small-molecule microarray, 635 nm fluorescence (AID 1126).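 Also: printed compound slides probed with Chrdl2 protein at 4 µg/mL for 1 h at 4 C; score merges 667 nm emission intensity with signal to noise over three replicate slides.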 To be noted: small-molecule microarray binding, fluorescence 635 nm; higher = more signal.
Assay [18] deals with Concanavalin-A (Canavalia ensiformis) (UniProt P02866). The experiment in a line: ConA small-molecule binders, primary screen, artefact control for SMM control protein annotation, biochemical, small-molecule microarray, Alexa647 label, 635 nm (AID 1127).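 Also: z combines 667 nm emission intensity with signal-to-noise across three replicate slides.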 Particulars: ConA-A647 binding fluorescence, higher = more signal.
Concanavalin-A (Canavalia ensiformis), sequence (P02866 whole entry, looked up): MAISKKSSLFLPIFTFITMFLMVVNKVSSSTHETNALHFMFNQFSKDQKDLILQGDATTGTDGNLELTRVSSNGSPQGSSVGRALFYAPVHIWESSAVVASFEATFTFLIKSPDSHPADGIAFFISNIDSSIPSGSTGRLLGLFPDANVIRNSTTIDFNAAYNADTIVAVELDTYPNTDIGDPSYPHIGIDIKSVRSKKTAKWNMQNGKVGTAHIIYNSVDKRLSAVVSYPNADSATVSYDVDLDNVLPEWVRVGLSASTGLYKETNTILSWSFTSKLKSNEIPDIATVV

Torsin-1A-interacting protein 1 (Homo sapiens), sequence (Q5JTV8 whole entry, looked up): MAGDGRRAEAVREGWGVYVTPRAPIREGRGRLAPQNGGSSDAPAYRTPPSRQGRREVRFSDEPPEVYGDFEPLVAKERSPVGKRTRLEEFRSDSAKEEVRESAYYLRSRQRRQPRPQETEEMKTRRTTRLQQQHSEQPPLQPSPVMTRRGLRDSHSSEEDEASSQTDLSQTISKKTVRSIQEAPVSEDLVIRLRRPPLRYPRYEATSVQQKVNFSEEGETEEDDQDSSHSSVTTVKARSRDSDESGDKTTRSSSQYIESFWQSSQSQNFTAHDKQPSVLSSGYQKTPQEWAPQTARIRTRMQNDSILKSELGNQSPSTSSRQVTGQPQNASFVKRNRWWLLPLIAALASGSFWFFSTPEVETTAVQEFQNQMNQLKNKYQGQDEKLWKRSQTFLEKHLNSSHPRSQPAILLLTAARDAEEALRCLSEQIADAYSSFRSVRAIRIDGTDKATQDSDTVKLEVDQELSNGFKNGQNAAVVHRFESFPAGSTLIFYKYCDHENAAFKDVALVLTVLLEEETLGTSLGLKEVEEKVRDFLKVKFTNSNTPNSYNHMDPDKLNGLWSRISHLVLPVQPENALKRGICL

Take `C[N+](C)(C)CCCC[C@@H]1NC(=O)[C@H]2C[C@@H](C(=O)NCCCCCCN)[C@@H](c3cccc(OCCO)c3)N2C1=O`: the composite z-score in assay [1] is 1.4; in assay [3], 1.39; in assay [4], 1.11; in assay [5], 1.13; in assay [6], 0.469; in assay [7], 0.705. In addition, the composite z-score in assay [8] is 2.31; in assay [9], 1.21; in assay [10] it was 0.995; with Albumin (Bos taurus) it was 0.149; in assay [12], 0.536; in assay [13], 0.198. The composite z-score in assay [14] is 0.752; in assay [15] it was 2.07; in [16] it was 1.04; in the assay on Sam68 (KHDRBS1), 1.3; in assay [17] it was 0.886; in assay [18], 0.936. The z-score in assay [2] came out at 0.347. Also, the composite Z-score in [11] was 0.514 (inactive).
Take `CC(C)CNC(=O)[C@@]1(C)c2ccccc2C(=O)N(Cc2ccccc2)[C@H]1c1ccc(CO)cc1`: the composite z-score in assay [1] was -0.205; in assay [3], -1.55; in assay [4] it was -1.21; in [5], 0.431; in assay [6], -0.192; in [7], -0.0735. In addition, the composite z-score is -0.327 in [8]; 0.055 in assay [9]; -0.905 in [10]; -0.928 with Albumin (Bos taurus); -0.352 in [12]; -0.133 in [13]. Also, the composite z-score was 0.788 in assay [14]; 1.19 in assay [15]; 1.16 in assay [16]; -0.992 with Sam68 (KHDRBS1); -2.5 in assay [17]; -1.44 in assay [18]. Also, the z-score in assay [2] worked out at 0.0768. The composite Z-score in assay [11] is 3.02 (inactive).
With `COCCCNC(=O)[C@@]1(C)c2ccccc2C(=O)N(c2ccc(C)cn2)[C@H]1c1ccc(CO)cc1`, the composite z-score in [1] is -0.588; in [3] it was -0.877; in assay [4] it was -0.949; in [5], -1.12; in [6], -0.172; in assay [7] it was 0.283. The composite z-score in assay [8] was -0.911; in [9], 1.69; in assay [10] it was -1.65; in the assay with Albumin (Bos taurus), 0.537; in assay [12], -0.463; in assay [13] it was -0.135. For the same compound, the composite z-score is 0.789 in assay [14]; -0.317 in [15]; 0.406 in assay [16]; -0.225 in the assay on Sam68 (KHDRBS1); -0.889 in assay [17]; -0.731 in [18]. Also, the z-score in assay [2] was -0.0063. The composite Z-score in assay [11] was -0.333 (inactive).
`NCCCCCCNC(=O)[C@H]1C[C@H]2C(=O)N3CCC[C@H]3C(=O)N2[C@H]1c1ccc(O)cc1`: the composite z-score in assay [1] is -0.0863; in [3], 0.55; in [4], 0.192; in assay [5], 0.102; in assay [6] it was 0.15; in assay [7], -0.0441. For the same compound, the composite z-score in assay [8] was -0.28; in [9], 0.999; in assay [10] it was 1.05; with Albumin (Bos taurus) it was 0.425; in [12], -0.0362; in [13], -0.201. For the same compound, the composite z-score in [14] amounted to 0.722; in assay [15] it was 0.307; in assay [16], 0.597; in the assay with Sam68 (KHDRBS1), 0.644; in assay [17] it was 0.777; in assay [18], 0.998. For the same compound, in assay [2], the z-score came out at 0.0433. In addition, in assay [11], the composite Z-score was 2.61 (inactive).
Turning to `COCCOC(=O)N1C(=O)[C@@]2(c3cc(C#CCNC(N)=O)ccc31)[C@H](C(=O)N1CCCCCCC1)[C@H]1C(=O)O[C@H](c3ccccc3)[C@H](c3ccccc3)N1[C@@H]2c1ccc(OCCO)cc1`, the composite z-score in [1] is 0.748; in [3], 0.277; in assay [4], 1.13; in [5], 0.801; in assay [6], 0.0075; in [7] it was -0.138. Moreover, the composite z-score is -0.118 in [8]; 0.263 in [9]; 1.09 in assay [10]; 0.27 with Albumin (Bos taurus); 0.331 in assay [12]; 0.0245 in [13]. Besides, the composite z-score was 0.244 in assay [14]; 0.46 in assay [15]; 1.32 in assay [16]; 0.653 in the assay with Sam68 (KHDRBS1); 0.298 in assay [17]; 0.979 in assay [18]. In addition, the z-score in assay [2] was -0.431. Moreover, the composite Z-score in assay [11] was 0.32 (inactive).

These data come from PubChem BioAssay.
